# Source: PubChem BioAssay
# “And” between values parts separate entries of the source, which are not always exact repeats. Equal entries are not always repeated. Results filed as inconclusive are left out. The source made the active and inactive calls.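 Rule for the calls, unless noted: active = compounds whose cell count with miR-34 switched on is under 0.7 times the count with it off; inactive = the rest.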
# Columns and labels:
# [1] = P. berghei load reduction in hepatocytes – cell-based, HepG2, luciferase luminescence, HepG2 viability, primary screen (AID 624349; in the data active = parasite load remaining mostly below about 12%, no sharp cut-off; inactive = mostly above about 10%;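 note: 100% = mean of DMSO negative control wells on the same plate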); settings: P. berghei liver stage in HepG2, luciferase luminescence, concentration not given here; parasite load remaining: stronger effect = lower value; viability: measured here: HepG2 viability without parasites
# [2] = Wnt pathway potentiators raising nuclear beta-catenin – imaging, WNT3A-conditioned medium, mouse C2C12, NPC library, primary screen (AID 1117326; in the data active = nuclear beta-catenin stimulation mostly above about 4.2%, no sharp cut-off; inactive = mostly below about 10%; note: reference of the scale not given here); settings: stronger effect = higher value
# [3] = stimulators of insulin release from INS-1E, primary screen, cell-based, 5 mM glucose, NPC library (AID 1117329;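 active = compound raises insulin release from rat beta cells at 5 mM glucose, no numeric limit stated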; note: reference of the scale not given here); settings: rat INS-1E insulin secretion, at 10 µM, stronger effect = higher value
# [4] = growth inhibition of GSK3B-pretreated HCT116 cells – cell-based, CellTiter-Glo, 0.2 to 20 µM (AID 1117336;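 active = compounds lowering colon cancer cell viability after pretreatment blocking the GSK3B kinase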); settings: HCT116 viability after GSK3B inhibitor, at 20 µM, stronger effect = higher value
# [5] = inhibition of endothelial tube formation, primary screen, imaging, VEGF stimulated, CD31 staining, tube area, NPC library (AID 1117340;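 active = compound that reduces growth-factor-driven endothelial tube area in a mixed cell culture, no cutoff stated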); settings: VEGF-stimulated ADSC/ECFC co-culture, at 10 µM, stronger effect = higher value
# [6] = GLP1 release stimulators, primary, NCI-H716, NPC library (AID 1117341;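 active = compound raises GLP1 secretion from the human gut endocrine cells, with no numeric limit stated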; note: reference of the scale not given here); settings: NCI-H716 cells, at 10 µM, stronger effect = higher value
# [7] = HCT116 colon cancer cell growth inhibition, primary screen, CellTiter-Glo luminescence, NPC library (AID 1117342;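 active = compounds that lower survival of HCT116 colon cancer cells in the luminescence readout, no numeric limit stated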); settings: at 20 µM (top of the series)
# [8] = reduced SW480 viability measured with CellTiter-Glo, NPC library, primary (AID 1117343;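 active = compounds that lower viability of the colon cancer cells in the luminescence readout, with no numeric limit stated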); settings: CellTiter-Glo luminescence; at 20 µM (top of the series) unless noted
# [9] = NPC library primary testing for decreased DLD-1 cell viability via CellTiter-Glo (AID 1117346;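 active = compounds that lower survival of DLD-1 colon cancer cells in the luminescence readout, no cutoff given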); settings: DLD-1 viability, CellTiter-Glo luminescence; at 20 µM (top of the series)
# [10] = viability loss in pontine glioma line – cell-based, SU-DIPG-XVII, MIPE5.0, CellTiter-Glo, qHTS, dose response (AID 1347060; cut-off not given, nearly all actives have AC50 up to about 26 µM;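 for AC50: cells exposed to compound for 48 hours before viability readout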); settings: CellTiter-Glo ATP luminescence
# [11] = viability loss in pontine glioma line – cell-based, SU-DIPG-XIII, MIPE4.0, CellTiter-Glo, qHTS, dose response (AID 1347061; cut-off not given, nearly all actives have AC50 up to about 37 µM;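 note: cells exposed to compound for 48 hours before readout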); settings: CellTiter-Glo ATP luminescence
# [12] = viability loss in pontine glioma line – cell-based, JHH-DIPG-1, MIPE4.0, CellTiter-Glo, qHTS, dose response (AID 1347062; cut-off not given, nearly all actives have AC50 up to about 27 µM); settings: JHH-DIPG-1 viability, CellTiter-Glo ATP luminescence
# [13] = growth inhibition of DIPG cells – cell-based, MIPE5.0 library, qHTS (AID 1347068; cut-off not given, nearly all actives have IC50 up to about 30 µM); settings: SU-DIPG-XXV viability
# [14] = viability loss with induced miR-34 in A549 – imaging, A549 dox-inducible miR-34, nuclei and caspase counts, primary screen (AID 1347080); settings: A549 miR-34 inducible, Hoechst nuclei count, 48 h
# [15] = MELAS cybrid and Rieske KO viability enhancers – cell-based, MELAS cybrids, Rieske KO mouse fibroblasts, CellTiter-Glo, primary screen (AID 1508586;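 active = mean z-score across replicates of 1.96 or higher in either the MELAS or the Rieske mutant cell line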;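 note: z relative to plate mean and SD of compound and empty wells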); settings: low glucose
# [16] = target: NAD(+) hydrolase SARM1 (Homo sapiens) (UniProt Q6SZW1); test: blocking NAD cleavage by SARM1 SAM-TIR – cell lysate, NAD-Glo luminescence (AID 1508614;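 active = compound whose remaining NAD level is above about 45 nM, limit read from the data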;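 note: higher remaining NAD means stronger inhibition of SARM1 NADase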); settings: SAM-TIR HEK293T lysate NADase, at 1 µM, stronger effect = higher value
# [17] = galactose survival enhancers in mitochondrial complex I cybrids – cell-based, galactose medium, ATP luminescence, primary screen (AID 1645843;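 active = z-score of at least 1.8 in each of two replicates, scored against plate mean and spread of sample wells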;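 note: positive z means more ATP and so rescue of galactose-driven cybrid death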); settings: complex I mutant cybrid cells, 72 h, stronger effect = higher value
# [18] = stronger effect = lower value, cell number ratio, induced over uninduced
# [19] = measured here: relative caspase fold change +Dox/-Dox
# [20] = measured here: total cells with miR-34 induction, stronger effect = lower value
# [21] = measured here: total cells without miR-34 induction
# [22] = MELAS cybrid survival, CellTiter-Glo 48 h, stronger effect = higher value
# [23] = Rieske KO mouse fibroblast survival, CellTiter-Glo 72 h
# Chain of NAD(+) hydrolase SARM1 (Homo sapiens) (Q6SZW1 whole entry, looked up): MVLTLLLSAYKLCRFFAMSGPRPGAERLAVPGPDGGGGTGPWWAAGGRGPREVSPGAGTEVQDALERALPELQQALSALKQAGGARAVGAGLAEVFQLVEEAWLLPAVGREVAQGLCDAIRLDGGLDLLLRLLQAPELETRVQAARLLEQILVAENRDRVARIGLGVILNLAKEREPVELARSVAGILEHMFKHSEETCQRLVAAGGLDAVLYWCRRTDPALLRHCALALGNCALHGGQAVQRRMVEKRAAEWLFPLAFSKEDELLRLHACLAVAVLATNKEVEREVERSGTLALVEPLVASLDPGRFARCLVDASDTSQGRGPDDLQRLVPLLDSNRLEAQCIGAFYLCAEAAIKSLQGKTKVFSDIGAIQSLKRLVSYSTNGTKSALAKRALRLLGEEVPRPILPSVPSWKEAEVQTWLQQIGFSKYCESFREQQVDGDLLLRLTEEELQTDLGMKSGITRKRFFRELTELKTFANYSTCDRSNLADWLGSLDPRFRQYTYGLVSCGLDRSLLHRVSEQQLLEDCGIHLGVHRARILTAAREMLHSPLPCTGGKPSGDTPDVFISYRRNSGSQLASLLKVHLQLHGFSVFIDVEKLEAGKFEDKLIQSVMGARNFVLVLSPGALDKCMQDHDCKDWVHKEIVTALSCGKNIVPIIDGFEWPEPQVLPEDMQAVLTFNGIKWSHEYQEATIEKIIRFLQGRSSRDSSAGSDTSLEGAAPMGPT
smiles,measurement,setting,value
O=c1[nH]c(=O)n([C@H]2C[C@H](O)[C@@H](CO)O2)cc1I,parasite load remaining,[1],42.1% (inactive) and 24.1% (inactive)
same,viability,[1],53.4% and 72.5%
same,nuclear beta-catenin stimulation,[2]; at 10 µM,-0.5% (inactive)
same,nuclear beta-catenin stimulation,"[2]; stimulation, at 2 µM",0.3%
same,insulin secretion stimulation,[3],0.4% (inactive)
same,viability decrease,[4],10.1% (inactive)
same,tube area decrease,[5],69.4% (active)
same,GLP1 secretion stimulation,[6],-0.6% (inactive)
same,inhibition of viability,[7],11.4% (inactive)
same,viability decrease (inhibition),[8],39.4% (inactive)
same,viability decrease (inhibition),[9],9.4% (inactive)
same,outcome,[10],inactive
same,outcome,[11],inactive
same,outcome,[12],inactive
same,outcome,[13],inactive
same,fold change,[14]; [18],0.955 (inactive) and 0.894 (inactive)
same,fold change,[14]; [19],1.48 and 1.08
same,cell count,[14]; [20],8120 and 9040
same,cell count,[14]; [21],8510 and 10100
same,z-score,[15]; [22],1.21 (inactive) and 1.8 (inactive)
same,z-score,[15]; [23],0.284 and 0.0835
same,remaining NAD,[16],10 nM (inactive)
same,z-score,[17],0.45 (inactive)
Clc1ccc(C(Cn2ccnc2)OCc2c(Cl)cccc2Cl)c(Cl)c1 (stereo unspecified),parasite load remaining,[1],26.3% (inactive) and 91.5% (inactive)
same,viability,[1],46.9% and 87.2%
same,nuclear beta-catenin stimulation,[2]; at 10 µM,1.3% (inactive)
same,nuclear beta-catenin stimulation,"[2]; stimulation, at 2 µM",-1.1%
same,insulin secretion stimulation,[3],3.1% (inactive)
same,viability decrease,[4],110% (active)
same,tube area decrease,[5],107% (active)
same,GLP1 secretion stimulation,[6],35.3% (active)
same,inhibition of viability,[7],113% (active)
same,viability decrease (inhibition),[8],132% (active)
same,viability decrease (inhibition),[9],101% (active)
same,AC50,[10],23.5 µM (active)
CCCCN(CCCC)CC(O)c1cc(Cl)cc2c1-c1ccc(Cl)cc1/C2=C/c1ccc(Cl)cc1 (stereo unspecified),nuclear beta-catenin stimulation,[2]; at 10 µM,0.5% (inactive)
same,nuclear beta-catenin stimulation,"[2]; stimulation, at 2 µM",-0.3%
same,insulin secretion stimulation,[3],-0.3% (inactive)
same,viability decrease,[4],9.1% (inactive)
same,tube area decrease,[5],25.1% (inactive)
same,GLP1 secretion stimulation,[6],-3.6% (inactive)
same,inhibition of viability,[7],31% (inactive)
same,viability decrease (inhibition),[8],10.6% (inactive)
same,viability decrease (inhibition),[9],14.9% (inactive)
same,outcome,[11],inactive
same,outcome,[12],inactive
same,outcome,[13],inactive
same,fold change,[14]; [18],1.04 (inactive)
same,fold change,[14]; [19],2.5
same,cell count,[14]; [20],8950
same,cell count,[14]; [21],8560
same,z-score,[17],0.075 (inactive)
COc1ccc(-c2ccc3cc(C(=O)O)ccc3c2)cc1C12CC3CC(CC(C3)C1)C2,nuclear beta-catenin stimulation,[2]; at 10 µM,21.9% (inactive)
same,nuclear beta-catenin stimulation,"[2]; stimulation, at 2 µM",32.2%
same,insulin secretion stimulation,[3],0.9% (inactive)
same,viability decrease,[4],118% (active)
same,tube area decrease,[5],99.5% (active)
same,GLP1 secretion stimulation,[6],-2.3% (inactive)
same,inhibition of viability,[7],123% (active)
same,viability decrease (inhibition),[8],159% (active)
same,viability decrease (inhibition),[9],102% (active)
same,AC50,[10],3.32 µM (active)
same,outcome,[12],inactive
same,outcome,[13],inactive
same,fold change,[14]; [18],1.08 (inactive) and 1.16 (inactive)
same,fold change,[14]; [19],0.775 and 0.908
same,cell count,[14]; [20],1330 and 1240
same,cell count,[14]; [21],1230 and 1070
same,z-score,[15]; [22],-0.222 (inactive) and -1.26 (inactive)
same,z-score,[15]; [23],0.947 and 0.282
same,remaining NAD,[16],10 nM (inactive)
